From PubChem BioAssay
In the library only some 0.85% were active in any assay of this set; here they are far more common.
GAA inhib – inhibitors of human lysosomal alpha-glucosidase; P10253; purified human GAA, 4-MU-alpha-glucoside fluorescence; Potency, µM (highest dose often 76.9 µM), for inactives: top-dose activity change, negative = inhibition, most hits filed as inhibitors; actives 0.005% (n = 200,000); AID 1466; active = well fitted curve in the direction sought with a large enough effect; inconclusive = small, poorly fitted or top-dose-only effect, or another doubt; inactive = no such curve, though single readings can be large; an effect the other way counts as inactive or inconclusive;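 also: potency is read from the fitted curve at half-maximal effect; plate controls were uninhibited enzyme wells for no effect and no-enzyme background for full effect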
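Read-out is 4-methylumbelliferone fluorescence (Ex 365/Em 440 nm) after NaOH/glycine stop at pH 10. Enzyme 4 nM, substrate 400 uM, pH 5.0 citrate buffer, 20 min room temperature; AC50 from Hill-equation concentration-response.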
Coupling enz – coupling enzyme interference in Giardia aldolase counter-screen | coupling enzyme system counterscreen, AmpLite Red fluorescence | activity change, negative = inhibition, % at 58.2 µM, hits read low | actives 0.67% (n = 290,000); in the data active = activity change below about -30%; also: % is scaled to controls: 0 for no effect and ±100 for the full control effect
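Activity here indicates interference with the coupling reaction, not aldolase inhibition. Compounds at 57.5 uM final met coupling enzymes for 10 min at RT; substrate and AmpLite Red detection followed, with a 525/598 nm fluorescence read after 20 min.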
GAA glycogen mod – alters human alpha-glucosidase cleavage of glycogen | P10253 | recombinant GAA, glycogen substrate, Amplex Red glucose oxidase fluorescence | Potency, µM (titrated, usually from 76.4 µM), for inactives: at the top dose activity change, negative = inhibition, hits mostly inhibitors | actives 0.38% (n = 300,000); active = well fitted curve in the direction sought with a large enough effect; inconclusive = small, poorly fitted or top-dose-only effect, or another doubt; inactive = no such curve, though single readings can be large; an effect the other way counts as inactive or inconclusive;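 also: potency is read from the fitted curve at half-maximal effect; 0% = full enzyme reaction and -100% = no-enzyme basal signal; the screen sought inhibitors and activators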
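Recombinant human alpha-glucosidase (4 nM final) hydrolysed bovine liver glycogen (30 ug) for 40 min at 37 C in pH 5.0 citrate/phosphate with 0.01% Tween-20. Released glucose detected by glucose oxidase/Amplex Red, Ex 573/Em 610 nm. Compounds up to 77 uM; AC50 from Hill fits.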
B2AR arrestin – beta2AR (human) beta-arrestin recruitment activity; P07550; beta-arrestin recruitment to beta2AR, cell-based reporter; Potency, µM (doses to about 46.1 µM), inactives show top-dose activation, most hits filed as activators; actives 0.02% (n = 330,000); active = well fitted curve in the direction sought with a large enough effect; inconclusive = small, poorly fitted or top-dose-only effect, or another doubt; inactive = no such curve, though single readings can be large; an effect the other way counts as inactive or inconclusive;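 also: potency is read from the fitted curve at half-maximal effect; 0% = DMSO controls and full agonism = EC100 isoproterenol or metaproterenol; nearly all actives have a fitted effect of over 65% in size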
aGlu spleen mod – inhibitors or activators of human alpha-glucosidase in spleen homogenate; human spleen homogenate, 4-MU-alpha-glucoside fluorescence; actives 0.006% (n = 240,000); Potency, µM (doses to about 79.9 µM), without a hit: at the highest dose activity change, negative = inhibition, most hits filed as inhibitors; P10253; AID 2112; active = well fitted curve in the direction sought with a large enough effect; inconclusive = small, poorly fitted or top-dose-only effect, or another doubt; inactive = no such curve, though single readings can be large; an effect the other way counts as inactive or inconclusive;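 also: potency is read from the fitted curve at half-maximal effect; 0% = enzyme with vehicle and -100% = no enzyme basal signal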
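AC50 values come from Hill-equation fits of concentration-response data, normalized to no-enzyme and full-activity controls. Enzyme source: 1 ug human spleen homogenate; 1 mM fluorogenic 4-MU glucoside, pH 5.0 citrate buffer, 37 C, 40 min.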
CASP1 redox cat – caspase-1 inhibition with catalase present; shares compounds with Coupling enz; caspase-1 Ac-WEHD-AFC fluorescence rate, catalase buffer; Potency, µM (highest dose often 57.5 µM), inactives show at the top dose activity change, negative = inhibition, most hits filed as inhibitors; 30 tested, under 10 active; AID 888
CASP1 inh CRC – confirmation of allosteric or competitive inhibitors of human caspase-1; shares compounds with Coupling enz; purified caspase-1, fluorogenic substrate cleavage; Potency, µM (highest dose often 57.5 µM), for the others: top-dose activity change, negative = inhibition, actives largely listed as inhibitors; actives 20% (n = 60); AID 896
CASP7 inh CRC – confirmation of allosteric or competitive inhibitors of human caspase-7 | Potency, µM (doses to about 57.5 µM), for the others: at the top dose activity change, negative = inhibition, usual class: inhibitors | AID 897 | 60 tested, under 10 active | shares compounds with Coupling enz | recombinant caspase-7, fluorogenic substrate cleavage; active = well fitted inhibition curve with a large enough effect in the main read-out, with a control signal flat, not every such curve was filed as active; inconclusive = small, poorly fitted or top-dose-only effect, or a change in a side signal; inactive = no such curve, though single readings can be large or run the other way
CASP7 redox cys – inhibits caspase-7 in cysteine buffer, redox counter-screen. shares compounds with Coupling enz. Potency, µM (highest dose often 57.5 µM), for the others: top-dose activity change, negative = inhibition, hits mostly inhibitors. 60 tested, under 10 active. caspase-7 enzyme with cysteine, fluorogenic substrate, redox counterscreen
Casp7 catalase – caspase-7 inhibition with catalase present; shares compounds with Coupling enz; 30 tested, under 10 active; Potency, µM (doses to about 57.5 µM), for inactives: top-dose activity, negative = inhibition, usual class: inhibitors; Caspase-7 Ac-DEVD-AFC fluorescence rate, catalase buffer; AID 909
Casp1 cysteine – counter-screen for redox active caspase-1 inhibitors: cysteine buffer; 60 tested, under 10 active; Potency, µM (doses to about 57.5 µM), for inactives: at the highest dose activity change, negative = inhibition, usual class: inhibitors; recombinant caspase-1, fluorogenic substrate, cysteine buffer; shares compounds with Coupling enz
* = called active by the depositor; ? = inconclusive; nt = not tested or not shown; [ ] = another dose, or the depositor's remark. Unless noted, calls follow the shape of the dose curve; as a rule, active = well fitted inhibition curve with a large enough effect in the main read-out, with a control signal flat; inconclusive = small, poorly fitted or top-dose-only effect, or a change in a side signal; inactive = no such curve, though single readings can be large or run the other way.

SMILES	GAA inhib	Coupling enz	GAA glycogen mod	B2AR arrestin	aGlu spleen mod	CASP1 redox cat	CASP1 inh CRC	CASP7 inh CRC	CASP7 redox cys	Casp7 catalase	Casp1 cysteine
CC(=O)Nc1sc(N/N=C/c2ccc(C)cc2)nc1-c1ccc(C)cc1	nt	-3	?	0%	9%	nt	nt	nt	nt	nt	nt
COc1cc2c(cc1OC)CN(C(=O)CSc1nc3[nH]ncc3c(=O)n1-c1ccccc1)CC2	3%	-3	-5%	0%	9%	1%	-6%	?	?	-25%	6%
Cc1cc(C)cc(C(=O)N(C)[C@H](Cc2ccc(-c3ccccc3)cc2)C(=O)N[C@@H](Cc2c[nH]c3ccccc23)C(=O)O)c1	nt	0	nt	nt	-1%	nt	?	16µM*	16µM*	nt	?
CN1CCN(C(=S)NC(=O)c2ccc(Br)cc2)CC1	nt	2	0%	?	-6%	nt	nt	nt	nt	nt	nt
FC(F)(F)c1ccccc1NC(=S)Nc1cccc2cnccc12	2%	-25	-27%	-1%	11%	nt	nt	nt	nt	nt	nt
N#CC1=C(N)Oc2ccccc2C12C(=O)Nc1n[nH]c(-c3ccccc3)c12 (configuration not stated)	-7%	1	-10%	0%	-6%	nt	nt	nt	nt	nt	nt
COc1ccc(C2CC(=O)N3CN(c4ccccc4F)CSC3=C2C#N)cc1OC (configuration not stated)	-15%	-14	17%	-1%	7%	2%	-13%	-8%	-10%	7%	-3%
CCN(CC)S(=O)(=O)c1cc([N+](=O)[O-])ccc1NNC(=O)Nc1ccc(F)cc1	-4%	-3	?	0%	-10%	nt	nt	nt	nt	nt	nt
O=C(Nc1ccc2c(c1)OCO2)[C@@H]1[C@@H]2C(=O)N(C3CCCCC3)C(=O)[C@@H]2C2c3ccccc3C=CN21 (some centres not stated)	3%	-35*	27%	-1%	-18%	-3%	-25%	-16%	-16%	6%	-3%
N#CC1=C2SCN(Cc3ccccc3)CN2C(=O)CC1c1cccs1 (configuration not stated)	3%[15.4 µM]	-40*	11%	0%	-5%	-4%	-5%	-1%	1%	-7%	-2%
COc1ccc(S(=O)(=O)Nc2ccc(O)c3ccccc23)cc1	5%	-3	9.9µM*	-2%	6%	-2%	-4%	-4%	0%	-9%	4%
COC(=O)Nc1ccc(Cl)c(Cl)c1	nt	0	nt	nt	3%	nt	nt	nt	nt	nt	nt
CCNC(=S)NNc1nncc2ccccc12	2%	-1	?	?	-2%	nt	nt	nt	nt	nt	nt
